In the library only some 19% were active in any assay of this set; here they are far more common.
HT1080-NT tox: qHTS for induction of synthetic lethality in tumor cells producing 2HG: qHTS for the HT-1080-NT fibrosarcoma cell line; HT-1080-NT fibrosarcoma viability, CellTiter-Glo ATP luminescence, 48 h; actives 1.6% (n = 360,000); Potency, µM (titrated, usually from 46.1 µM), without a hit: top-dose activity, negative = less viability, usual class: cytotoxic;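 note: NT is the 2HG producing partner of a matched IDH1 knockdown line; potency is the fitted concentration of half-maximal effect; 0% = DMSO-treated cells and -100% = media-only wells without cells; nearly all actives have a fitted effect of over 55% in size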
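Viability by CellTiter-Glo luminescence after 48 h compound exposure at 37C of HT-1080-NT cells (750/well, RPMI, 5% FBS). % activity scaled between DMSO wells and medium-only wells, then curve-fitted and categorized by curve class.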
HT1080 IDH1KD tx: qHTS for induction of synthetic lethality in tumor cells producing 2HG: qHTS for the HT-1080-IDH1KD cell line. AID 686971, 2013. Potency, µM (doses to about 46.1 µM), inactives show top-dose activity, negative = toxicity, hits mostly cytotoxic. HT-1080 IDH1 knockdown viability, ATP luminescence, 48 h. actives 2% (n = 360,000);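 note: potency is the fitted concentration of half-maximal effect; 0% = DMSO wells and -100% = cell-free medium wells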
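Using the IDH1-knockdown HT-1080 line run in the same batch and compound series as the NT line, viability after 48 h at 37 °C was determined by CellTiter-Glo luminescence and expressed as % activity.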
IL1B secr inh: qHTS for Inhibitors of Inflammasome Signaling: IL-1-beta AlphaLISA Primary Screen; activity change, % at 57.5 µM; actives 4.7% (n = 360,000); THP-1 LPS/ATP IL-1B secretion, AlphaLISA, 16 h; hits give low values; in the data active = activity change below about -50%; inconclusive = mostly about -30% to -49%
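THP-1 cells pretreated 1 hr with compounds (up to 57.5 uM final), then stimulated with LPS (250 ng/mL final) plus ATP (1.25 mM final); secreted IL-1B measured by AlphaLISA after 16 hr, decreased signal indicating inhibition.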
TDP1 cell CPT: qHTS for Inhibitors of human tyrosyl-DNA phosphodiesterase 1 (TDP1): qHTS in cells in presence of CPT; chicken DT40 Tdp1-/-;hTDP1 cells + 20 nM CPT, ATP luminescence, 48 h; Potency, µM (series often up to 46.2 µM), inactives show at the top dose activity change, negative = growth inhibition, usual class: inhibitors; actives 12% (n = 420,000); AID 686979, 2013; note: potency is the fitted concentration of half-maximal effect; nearly all actives have a fitted effect of over 55% in size
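Chicken DT40 Tdp1-/- cells complemented with human TDP1, 400 cells/well, exposed to compounds plus 20 nM camptothecin for at least 48 h at 37 C; viability read as ATP content by CellTiter-Glo luminescence.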
TDP1 cell noCPT: qHTS for Inhibitors of human tyrosyl-DNA phosphodiesterase 1 (TDP1): qHTS in cells in absence of CPT. DT40 Tdp1-/- hTDP1 cells, no CPT, ATP luminescence, 48 h. Potency, µM (top dose mostly 46.2 µM), for inactives: at the highest dose activity change, negative = growth inhibition, usual class: inhibitors. actives 15% (n = 420,000); note: potency is the fitted concentration of half-maximal effect; nearly all actives have a fitted effect of over 55% in size
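Seeded 400 DT40-hTDP1 cells/well (vehicle DMSO, no 20 nM CPT); pinned compounds; ≥48 hr at 37 °C; CellTiter-Glo luminescence as viability measure.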
The depositor's hits bear a star; i = inactive; ? = inconclusive; . = not tested or not shown; [ ] = another dose, or the depositor's remark. Unless noted, calls come from the whole dose curve; as a rule, active = well fitted curve in the direction sought with a large enough effect; inconclusive = small, poorly fitted or top-dose-only effect, or another doubt; inactive = no such curve, though single readings can be large; an effect the other way counts as inactive or inconclusive. Unless noted, % is set by controls: 0 for no effect and ±100 for the full control effect.

SMILES | HT1080-NT tox | HT1080 IDH1KD tx | IL1B secr inh | TDP1 cell CPT | TDP1 cell noCPT
CC(C)CC1C(=O)N(Cc2cn(CCC3OCCO3)nn2)CCS(=O)(=O)N1Cc1ccc(-c2ccncc2)cc1 (stereo not drawn) | 2% | 19% | -10 | ? | 23µM*
COCCn1c(=O)c(C)nc2cnc(Nc3ccccc3)nc21 | . | . | . | 6% | 0%
Cc1cc(Br)ccc1NC(=O)CN1C(=S)NC(C)(C)CC1C (stereo not drawn) | -18% | 3% | -8 | -9% | ?
O=C(Nc1cccnc1)c1cc(-c2ccc(Cl)cc2Cl)on1 | 14% | 17% | -17 | 7% | -13%
Cc1nn(-c2ccccc2)c(Cl)c1/C=N/Nc1nc2ccccc2[nH]1 | ? | ? | -5 | ? | -28%
Cc1ccc(N2CCN(c3c(CN4CCCC4)c(=O)oc4ccccc34)CC2)c(C)c1 | . | . | . | 16µM* | ?
Cc1ccc(C)n1-n1cnc2sc3c(c2c1=O)CCC3 | 7% | -1% | -9 | ? | ?
COc1ccc2c(CC(=O)NC(Cc3ccc(Cl)cc3)C(=O)O)cc(=O)oc2c1C (stereo not drawn) | 1% | 4% | 8 | 8% | -2%
Cn1nnnc1SC(C(=O)Nc1cccc(C(F)(F)F)c1)c1ccccc1 (stereo not drawn) | -7% | -16% | -72* | -19% | -17%
O=C(NCCCSc1ccccc1)c1cnc(Cl)c(Cl)c1 | -5% | -7% | -94* | -27% | -25%
COc1ccc(NC(=O)c2cc(-c3ccc(F)cc3OC(C)C)n[nH]2)cn1 | ? | 26% | 39 | ? | 23µM*
Cc1ccc2c(c1)CC[C@H]1CC(=O)CC[C@@]21C | . | . | . | 2% | -23%
CCc1nc2ccc(C(=O)NCc3ccccc3OC)cn2c1N(C=O)CCC(C)C | 5% | 12% | -9 | 23µM* | 16µM*
COc1ccc(C2c3[nH]c4ccccc4c3CCN2Cc2ccoc2)c(F)c1 (stereo not drawn) | ? | -23% | 0 | ? | 16µM*
CCC(=O)N1CCc2cc(S(=O)(=O)CCC(=O)N3CCN(c4cccc(C)c4C)CC3)ccc21 | . | . | . | -5% | -14%
O=C1NC[C@H](CCCCN2C[C@H](Cc3ccccc3)N(CCC3CCCCC3)C(=O)C2=O)N(CCc2ccccc2)C1=O | 18% | 7% | -72* | ? | ?
Cc1nc(-c2ccncc2)nc(NCCNc2ncccc2C(F)(F)F)c1Cl | 13% | 6% | -18 | 12µM* | 7.3µM*
COc1ccc(-c2cc(C)no2)cc1S(=O)(=O)Nc1ccc(NC(C)=O)cc1 | ? | ? | 2 | ? | ?
O=C(Nc1cccc(S(=O)(=O)NC2=NCCC2)c1)c1ccc(C(F)(F)F)cc1 | -2% | 3% | -9 | ? | ?
CCN(CC)CCn1c2c(c(SCC(=O)Nc3nc(C)cs3)nc1=O)CCC2 | -4% | -2% | -69* | 6% | 7%
C/C(=N\NC(=S)NC(C)C)c1ccccc1OC(F)F | 18% | 16% | 18 | 2.9µM* | 3.3µM*
Cc1ccccc1N1CCN(C2=NC(=O)/C(=C\c3cccs3)S2)CC1 | ? | ? | -26 | ? | ?
Cc1ccc(Cc2c(-c3ccc(C)cc3)nc3cc(C)ccn23)cc1 | -13% | -13% | -6 | 21µM* | 21µM*
OCCC1CN(Cc2ccc(-c3ccco3)cc2)CCN1Cc1ccsc1 (stereo not drawn) | -10% | -2% | -61* | ? | ?
COc1ccccc1CN1CC(C(=O)NCC2(O)CCCCC2)CCC1=O (stereo not drawn) | 3% | 7% | 5 | -2% | 1%
SMILES | HT1080-NT tox | HT1080 IDH1KD tx | IL1B secr inh | TDP1 cell CPT | TDP1 cell noCPT
CCOC(=O)c1ccc(-n2c(N)c(C(=O)OC)c3nc4ccccc4nc32)cc1 | . | . | . | 5.8µM* | 7.3µM*
O=C(O)CCCCCN1C(=O)CSC1=S | 9% | 8% | -19 | -28% | ?
COc1ccc(-c2nc(SCC(=O)Nc3ccc4c(c3)OCO4)c(-c3ccc(OC)cc3)[nH]2)cc1 | . | . | . | -19% | -27%
CC(C)(C)OC(=O)NOCC(=O)N(Cc1ccccc1)CC(O)COc1ccccc1 (stereo not drawn) | -26% | -6% | -9 | ? | ?
CN(C)CCNC(=O)c1sc2nc(-c3ccccc3)cc(C(F)(F)F)c2c1N | 23µM* | 18µM* | -99* | ? | 16µM*
CCOc1ccccc1CNC(=O)c1cnn(-c2ccc(C)cc2)c1-n1cccc1 | . | . | . | ? | 21µM*
CCOc1ccc(CC(=NCCc2ccccc2)C2=C(O)CC(C)(C)CC2=O)cc1OCC | 0% | -1% | -66* | 15µM* | 16µM*
C#CCOCCOCCOCCNc1nc(N2CCN(C(=O)CCCCCCCCCCNC(=O)[C@@H](CCSC)n3cc(CCO)nn3)CC2)nc(N2CCN(C(=O)CCCCCCCCCCNC(=O)[C@H](CCSC)n3cc(CCO)nn3)CC2)n1 | -20% | -1% | ? | 6.5µM* | ?
CCOc1ccc(NC(=O)c2ccccc2NS(=O)(=O)c2ccc(F)cc2)c([N+](=O)[O-])c1 | -11% | -1% | ? | 23µM* | ?
COc1cc(-c2c(C#N)c(N)nc3c2CCCC3)ccc1O | -2% | -9% | 27 | 15µM* | 16µM*
Cc1ccc(CNC(=O)c2ccc(-c3nc(CS(=O)(=O)c4ccc(C)cc4)c(C)o3)cc2)cc1 | . | . | . | 13µM* | 7.3µM*
Oc1cccc(C=Nc2cccc3ccccc23)c1O | 18µM* | 23µM* | -59* | ? | ?
Cc1ccc2nc(NC(=O)CSc3[nH]c(=O)ncc3C)sc2c1 | . | . | . | -6% | -3%
CCCN(CC(=O)Nc1ccccc1C)C(=O)c1cc2ccccc2oc1=O | -1% | -6% | 21 | 4% | 0%
COc1cc(/C=N/NC(=S)Nc2cccc(Cl)c2C)ccc1OCC(=O)N1CC(C)OC(C)C1 (stereo not drawn) | -1% | -16% | -26 | 15µM* | 15µM*
COc1ccc(C(=O)O)cc1S(=O)(=O)NCc1ccccn1 | 22% | 25% | -1 | -3% | -10%
CCc1ccc(NC(=O)Cn2c(=O)nc(-c3ccccc3F)c3cc(Cl)ccc32)cc1 | . | . | . | -1% | -25%
O=C(CN(C(=O)CCC(=O)Nc1nccs1)c1cccc(F)c1)NCc1ccccc1 | ? | ? | 0 | -2% | ?
Cc1ccc(S(=O)(=O)N2CCN(c3ccc(C(=O)N4CCOCC4)cc3[N+](=O)[O-])CC2)cc1 | -11% | -7% | -4 | 18µM* | 12µM*
C/C(O)=C(/C=Nc1ccccc1)C(=O)Nc1ccccc1 | -2% | 0% | 15 | -4% | -12%
CCCCOC(=O)c1c(C)oc2ccc(NS(=O)(=O)c3ccc4c5c(cccc35)C(=O)N4)cc12 | -18% | -1% | -28 | ? | 18µM*
